# hNpr1 antagonist: Natriuretic polypeptide receptor (hNpr1) antagonism - Primary qHTS; AID 1347048, 2019; actives 1.6% (n = 76,000); HEK293 hNpr1 GloSensor cGMP, ANP-stimulated luminescence; Potency, µM (titrated, usually from 46.3 µM), without a hit: top-dose activity change, negative = inhibition, actives largely listed as inhibitors; calls by dose curve; note: nearly all actives have a fitted effect of over 60% in size
#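 Compound pre-incubated 30 min at room temperature on GloSensor-loaded HEK293 cells stably carrying hNpr1 and the pGS-40F cGMP biosensor. Stimulation uses hNppA at 0.1 nM final; luminescence is taken at baseline and 20 min post-agonist.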
# GPT2 inhibitor: Primary qHTS assay for inhibitors of Glutamate pyruvate transaminase 2 (GPT2) | Recombinant GPT2, coupled pyruvate oxidase/HRP Amplex Red fluorescence | Potency, µM (top dose mostly 57.7 µM), for inactives: at the highest dose activity change, negative = inhibition, most hits filed as inhibitors | actives 0.25% (n = 100,000) | AID 1671188, 2021 | Alanine aminotransferase 2 (Homo sapiens), Q8TD30; note: nearly all actives have a fitted effect of over 60% in size
#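 GPT2 10ng/uL, a-KG 250uM, L-Ala 2mM, HEPES pH7.5 + 0.0001% Tween; 30 min RT. Then Amplex mix (PO/HRP/ThPP), 30 min RT dark, fluorescence. AOA 50uM used as positive control.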
# 3T3 cytotox: Cytotoxic Profiling in NIH 3T3 Cell Line of Diverse Libraries Using Quantitative High-Throughput Screening; NIH 3T3 viability, CellTiter-Glo ATP luminescence, 48-72 h; Potency, µM (top dose mostly 96.7 µM), for the others: top-dose activity change, negative = cytotoxicity, usual class: inhibitors; actives 4.3% (n = 94,000); note: nearly all actives have a fitted effect of over 55% in size
#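 First NIH 3T3 cells are plated at 400 cells/well; next compound is pinned in; then plates incubate 48 or 72 hr at 37 °C; finally CellTiter-Glo is added and luminescence read after 10 min.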
# HEK293 tox: Cytotoxic Profiling in HEK 293 Cell Line of Diverse Libraries Using Quantitative High-Throughput Screening | HEK 293 viability, ATP luminescence (CellTiter-Glo), 48-72 h | Potency, µM (highest dose often 115 µM), without a hit: top-dose activity change, negative = cytotoxicity, most hits filed as inhibitors | actives 6.6% (n = 94,000); note: nearly all actives have a fitted effect of over 60% in size
#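 ATP-coupled CellTiter-Glo luminescence served as viability read-out, recorded 10 min after reagent addition at room temperature. HEK 293 cells, 250 cells/well, had been incubated with pintool-transferred compound for 48 or 72 hr at 37 degree Celsius.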
# FLuc inh: Firefly luciferase inhibition profiling of diverse chemical library using quantitative high-throughput screening; purified P. pyralis luciferase, luminescence, biochemical; Potency, µM (titrated, usually from 115 µM), actives largely listed as inhibitors; actives 2.5% (n = 76,000); AID 1347043, 2019; note: nearly all actives have a fitted effect of over 65% in size
# Target sequence (P08659 whole entry, looked up): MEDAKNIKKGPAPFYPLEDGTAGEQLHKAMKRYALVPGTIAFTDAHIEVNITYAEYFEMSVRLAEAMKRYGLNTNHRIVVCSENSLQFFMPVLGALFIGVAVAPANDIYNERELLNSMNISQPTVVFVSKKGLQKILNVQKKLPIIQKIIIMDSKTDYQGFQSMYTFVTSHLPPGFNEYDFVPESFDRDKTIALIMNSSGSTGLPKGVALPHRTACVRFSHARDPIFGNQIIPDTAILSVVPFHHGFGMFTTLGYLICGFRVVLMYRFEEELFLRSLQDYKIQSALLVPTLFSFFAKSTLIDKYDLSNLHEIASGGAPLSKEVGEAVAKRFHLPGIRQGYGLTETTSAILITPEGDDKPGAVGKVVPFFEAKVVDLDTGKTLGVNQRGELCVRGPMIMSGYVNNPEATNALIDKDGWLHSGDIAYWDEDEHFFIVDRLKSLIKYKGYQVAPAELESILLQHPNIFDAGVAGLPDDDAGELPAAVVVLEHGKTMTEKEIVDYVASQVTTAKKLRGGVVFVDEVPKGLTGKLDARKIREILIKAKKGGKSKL
#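 Biochemical qHTS: compound (6-point titration) added to 10uM D-luciferin plus 10uM ATP in Tris acetate pH 7.5 buffer with Mg, Tween-20 and BSA, then purified enzyme at 10nM; light output imaged.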
# * marks the source's active call; other numbers are inactive results; i = inactive; ? = inconclusive; nt = no result shown; ! = not active in a repeat; [ ] = dose if it differs, or a comment. This is a sample that favours compounds with a hit; in the whole collection about 10% have one here. Unless noted, calls come from the whole dose curve; as a rule, active = well fitted curve in the direction sought with a large enough effect; inconclusive = small, poorly fitted or top-dose-only effect, or another doubt; inactive = no such curve, though single readings can be large; an effect the other way counts as inactive or inconclusive. % is set by controls: 0 for no effect and ±100 for the full control effect; potency is the fitted concentration of half-maximal effect.
SMILES,hNpr1 antagonist,GPT2 inhibitor,3T3 cytotox,HEK293 tox,FLuc inh
COc1ccc(Nc2ccnc(N3CCCC3C(=O)NCc3ccccc3)n2)cc1 (centres undefined),nt,i,-24%,?,nt
CCOC(=O)C[C@@H]1C[C@@H](C(C)C)[C@H](CNS(=O)(=O)c2ccc(OC)cc2)C=C1C,-16%[70.6 µM],0%[88.5 µM],?,40µM*,i
O=C(Cn1ccnc1)N1CCCCC1c1noc(COc2ccc(F)cc2)n1 (centres undefined),3%,i,?,?,i
O=S(=O)(Cc1ccccc1)N1CCC(OC2CCN(Cc3cccnc3)CC2)CC1,3%,i,-24%,-20%,i
CC(C)CNC(=O)c1cc(C2CC2)nc2onc(C3CCNCC3)c12,nt,i,-24%,-10%,nt
Cc1ccccc1NC(=O)c1cc2n(n1)CC(c1ccc(Cl)cc1)OC2 (centres undefined),?,i,?,?,i
Cn1c(C(=O)N2CCNc3cnc(Nc4cccc(C(F)(F)F)c4)nc3C2)cc2ccccc21,-30%,-24%,40µM*,40µM*,i
O=C1NC2(CCCN(Cc3ccsc3)C2)COc2ccccc21 (centres undefined),-21%[70.6 µM],i,40µM*,79µM*,i
CSCC(=O)N[C@H]1CCN2C(=O)c3cc(-c4ccc(F)cc4F)ccc3NC(=O)[C@H]12,2%[70.6 µM],-24%[88.5 µM],?,-24%[172 µM],?
CCCCCNC(=O)C1CCN(c2nccc(Nc3ccccc3F)n2)CC1,nt,-21%,?,?,nt
CC(=O)Nc1ccc(S(=O)(=O)N[C@H]2C[C@@H](c3nc(-c4ccccc4)no3)N(C)C2)cc1,?,i,?,40µM*,?
Cc1ccc(-c2cc(C(=O)N3CCCC3c3nncn3C(C)C)[nH]n2)cc1C (centres undefined),5%,i,i,12%,?
O=C1NC2(CCCN(Cc3ccc(F)cc3)C2)COc2ccccc21 (centres undefined),16%,1%,?,?,i
CC1(C)[C@@H]2CC[C@@]1(C)C(=O)C2,nt,i,nt,nt,nt
N#Cc1ccccc1S(=O)(=O)N[C@H]1CO[C@H]2[C@@H]1OC[C@H]2OC(=O)Nc1ccc(Oc2ccccc2)cc1,11µM*,1%,?,?,40µM*
CN(C)CCCOc1nn(Cc2ccccc2)c2ccccc12,nt,1.3µM*!,nt,nt,nt
Cc1ccc(C(=O)N2CCC(c3noc(C4CC4)n3)C2)cn1 (centres undefined),2%,i,i,12%,i
CC(C)c1ccc(CN2CC[C@@H]3OCC(=O)N(Cc4ccccc4)[C@H]3CC2)cc1,?,-25%[88.5 µM],35µM*,32µM*,i
CCc1ccc(CN2CCC3(Cc4ccccc4CNC3=O)C2)s1 (centres undefined),nt,-15%,-22%,?,nt
O=C(c1ccc(Cl)cc1)N1CCC2(CC1)C(=O)NCN2C(=O)CCCN1CCCC1,nt,i,-9%,-2%,nt
O=C(NCc1ccccc1)C1=NO[C@@H]2CN(Cc3cccc(F)c3)C[C@H]12,0%[70.6 µM],i,?,45µM*,i
COc1cccc(NC(=O)Cn2c(N3CCc4ccccc4C3)nc(C)cc2=O)c1,?,?,22µM*,20µM*,i
O=C(NC1CCCCCC1)c1ccc2oc(-c3ccncc3)nc2c1,nt,-16%,-24%,35µM*,nt
COc1ccccc1CN1Cc2[nH]cnc2C[C@H]1c1nc(-c2cccc(C)c2)no1,-26%[70.6 µM],-1%[88.5 µM],71µM*,63µM*,i
Cc1ccccc1C(=O)N1CCC2(CC1)CC(c1cccc(C(F)(F)F)c1)=NO2,nt,nt,?,32µM*,nt
SMILES,hNpr1 antagonist,GPT2 inhibitor,3T3 cytotox,HEK293 tox,FLuc inh
COc1ccc(C2Cn3cnc(C(=O)N4CCC(C(=O)Nc5cc(F)cc(F)c5)CC4)c3CO2)cc1 (centres undefined),?,-13%,?,?,?
Cc1noc(C)c1-c1cc2cc(C(C)C)oc2c(-c2c(C)noc2C)n1,-4%[70.6 µM],0%[88.5 µM],?,?,i
C=CCN1CC2(CCC1=O)CCN(C(=O)NC(C)CC)CC2 (centres undefined),16%,i,-18%,0%,i
COc1ccccc1-c1cccc(CN2CCC(NC(=O)NC3CCCC3)CC2)c1,nt,-5%,28µM*,40µM*,nt
O=C(NC1CC1)c1ccccc1OCC1CCCN(CC2=Cc3ccccc3OC2)C1 (centres undefined),?,i,?,40µM*,i
O=C(c1nc(-c2ccc(Cl)cc2)c2ccccn12)N1CCOCC1,5%[70.6 µM],-5%[88.5 µM],?,112µM*,i
O=C(Cc1cccnc1)N1CCC(N2CC(OCC3CC3)C23CCOCC3)CC1 (centres undefined),nt,i,-11%,-10%,nt
COc1ccc(-c2noc([C@@H]3C[C@H](NS(=O)(=O)c4ccc(F)cc4)CN3C)n2)cc1,-23%[70.6 µM],0%[88.5 µM],?,?,18µM*
O=C(NCCc1ccncc1)c1ccc(-c2nnc3ccc(NC(=O)C4CCC4)cn23)cc1,4%,-5%,i,?,?
O=C(NC1CCCN(c2cc(-c3ccc(Cl)cc3)[nH]n2)C1)c1ccc2c(c1)OCO2 (centres undefined),-21%,-12%,?,45µM*,?
COC(=O)[C@@H]1CCCN1c1ccc(-c2nc(-c3ccccc3F)no2)cn1,14µM*,-29%,?,40µM*,?
COC[C@H]1CCCN1Cc1nc(C2(O)CCN(C)CC2)cs1,5%[70.6 µM],?,i,-5%[172 µM],i
COCCCNC(=O)CCN(CCCOC)C(=O)c1cc(C)oc1C,2%,-12%,2%,-11%,i
COc1ccc(C(=O)N2CCOCC3(CN(Cc4cc(C)cc(F)c4)C3)C2)cc1OC,-4%[70.6 µM],3%[88.5 µM],?,8.9µM*,i
COCCN1C(=O)c2ccccc2C(C(=O)Nc2ccccc2OC)C12CCCC2 (centres undefined),-1%,i,-15%,-1%,i

# Compound activity (PubChem BioAssay)
